The source made the active and inactive calls. How the source made its calls: active means hit-call score of the fitted dose curve at least 0.9, where 1 is the maximum; inactive means score below 0.9.
Tests used:
[1] = ATG_CRE_CIS: Attagene CIS-FACTORIAL HepG2 Assay for human cAMP Responsive Element (CRE) binding protein 3 (AID 2282926); settings: HepG2 CRE cis-reporter, Attagene multiplexed mRNA; actives raise or lower the signal
Method in brief: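 We dosed HepG2 cells bearing multiple cis-promoter reporter units for 24 h and measured reporter mRNA by RT-PCR with capillary electrophoresis detection. Bidirectional concentration-response fitting used DMSO as negative control.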

[2] = target: CCAAT/enhancer-binding protein beta (Homo sapiens) (UniProt P17676); experiment: ATG_C_EBP_CIS: Attagene CIS-FACTORIAL HepG2 Assay for human CCAAT/Enhancer Binding Protein (C/EBP) beta (AID 2282927); settings: HepG2 Attagene cis-factorial transcription factor reporter; actives raise or lower the signal
CCAAT/enhancer-binding protein beta (Homo sapiens), sequence (P17676 whole entry, looked up): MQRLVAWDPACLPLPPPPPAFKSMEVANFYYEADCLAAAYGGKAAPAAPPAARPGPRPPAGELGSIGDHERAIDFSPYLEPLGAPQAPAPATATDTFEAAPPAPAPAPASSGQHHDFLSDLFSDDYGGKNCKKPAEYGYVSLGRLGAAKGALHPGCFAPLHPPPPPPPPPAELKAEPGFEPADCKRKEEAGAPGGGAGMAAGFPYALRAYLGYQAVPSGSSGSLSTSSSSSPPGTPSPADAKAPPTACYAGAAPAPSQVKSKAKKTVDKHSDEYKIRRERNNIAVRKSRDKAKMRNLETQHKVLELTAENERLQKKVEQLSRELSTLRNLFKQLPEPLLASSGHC
Method in brief: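 Changes in reporter mRNA, rather than exogenous chimeric receptor activity, reflect native C/EBP signalling in transfected HepG2 cells dosed for 24 h; transcripts are detected by RT-PCR and capillary electrophoresis.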

[3] = ATG_DR4_LXR_CIS: Attagene CIS-FACTORIAL HepG2 Assay for human Liver X Receptor (LXR), DR4 submotif (AID 2282929); settings: HepG2 Attagene DR4 cis-reporter, mRNA transcription; actives raise or lower the signal
Method in brief: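 Cells were transfected with multiple reporter transcription units, exposed to chemicals for 24 hours, then lysed for RNA. Reporter mRNA induction was measured by RT-PCR with capillary electrophoresis detection and fitted in both directions relative to DMSO.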

[4] = target: Aryl hydrocarbon receptor (Homo sapiens) (UniProt P35869); experiment: ATG_Ahr_CIS: Attagene CIS-FACTORIAL HepG2 Assay for human Aryl Hydrocarbon Receptor (Ahr) (AID 2282930); settings: HepG2 AhR cis-factorial reporter transcription; actives raise or lower the signal
Aryl hydrocarbon receptor (Homo sapiens), sequence (P35869 whole entry, looked up): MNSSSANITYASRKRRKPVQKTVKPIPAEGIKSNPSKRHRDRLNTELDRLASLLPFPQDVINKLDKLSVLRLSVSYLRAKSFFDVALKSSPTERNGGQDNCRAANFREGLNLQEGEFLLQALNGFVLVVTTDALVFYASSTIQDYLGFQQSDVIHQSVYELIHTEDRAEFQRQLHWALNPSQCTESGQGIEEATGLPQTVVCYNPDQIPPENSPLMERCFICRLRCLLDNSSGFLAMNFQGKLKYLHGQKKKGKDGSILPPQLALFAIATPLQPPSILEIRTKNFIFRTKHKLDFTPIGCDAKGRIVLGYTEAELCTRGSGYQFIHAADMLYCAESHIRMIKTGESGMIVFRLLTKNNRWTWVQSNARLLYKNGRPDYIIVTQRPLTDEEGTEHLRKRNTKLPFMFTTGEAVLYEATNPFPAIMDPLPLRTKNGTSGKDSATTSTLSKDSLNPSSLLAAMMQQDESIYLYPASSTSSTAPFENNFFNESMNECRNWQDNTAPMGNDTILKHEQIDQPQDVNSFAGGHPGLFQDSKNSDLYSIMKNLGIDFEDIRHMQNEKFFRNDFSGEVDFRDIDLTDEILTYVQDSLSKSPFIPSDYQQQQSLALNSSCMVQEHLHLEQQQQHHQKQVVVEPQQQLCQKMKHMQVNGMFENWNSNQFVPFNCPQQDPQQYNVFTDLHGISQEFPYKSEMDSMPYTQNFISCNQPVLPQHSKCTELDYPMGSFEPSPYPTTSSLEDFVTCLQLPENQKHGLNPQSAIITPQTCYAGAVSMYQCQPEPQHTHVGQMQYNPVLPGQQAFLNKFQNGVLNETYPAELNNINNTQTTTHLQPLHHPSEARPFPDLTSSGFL
Method in brief: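 HepG2, transient MRTU (cis) transfection, 24 h exposure. RNA → cDNA → PCR → 6-FAM primer extension → HpaI 2 h 37 C → CE. Fit: bidirectional, DMSO baseline.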

[5] = ATG_AP_1_CIS: Attagene CIS-FACTORIAL HepG2 Assay for human Activator Protein 1 (AP-1) (AID 2282931); settings: HepG2 Attagene cis-factorial AP-1 reporter mRNA; actives raise or lower the signal
Method in brief: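 Endogenous transcription-factor activity in human HepG2 liver cells is read through a cis-promoter reporter transcript, sampled 24 h after dosing. Detection uses RT-PCR with capillary electrophoresis; values come from bidirectional fitting relative to DMSO.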

[6] = ATG_AP_2_CIS: Attagene CIS-FACTORIAL HepG2 Assay for human Activator Protein 2 (AP-2) (AID 2282932); settings: HepG2 AP-2 cis-reporter, Attagene transcription factor profiling; actives raise or lower the signal
Method in brief: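 Step one: transient transfection of HepG2 with reporter transcription units. Step two: 24 h chemical exposure. Step three: RNA extraction, RT-PCR, labelled fragment analysis by capillary electrophoresis; DMSO serves as baseline.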

[7] = ATG_BRE_CIS: Attagene CIS-FACTORIAL HepG2 Assay for human Bone Morphogenetic Protein (BMP) Response Element (BRE) (AID 2282933); settings: HepG2 BMP response element reporter, Attagene transcription factor profiling; actives raise or lower the signal
Method in brief: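 Gain- or loss-of-signal was derived by bidirectional fitting against DMSO controls. The signal came from reporter mRNA, measured by RT-PCR and capillary electrophoresis, in HepG2 cells transiently carrying multiple reporter units and dosed for 24 h.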

[8] = target: Retinoic acid receptor alpha (Homo sapiens) (UniProt P10276); experiment: ATG_DR5_RAR_CIS: Attagene CIS-FACTORIAL HepG2 Assay for human Retinoic Acid Receptor Alpha (RARE), DR5 submotif (AID 2282934); settings: HepG2 Attagene cis-factorial RARE DR5 reporter, mRNA; actives raise or lower the signal;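 on AC50: reporter responds to endogenous RAR alpha beta and gamma in HepG2 not RARA alone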
Retinoic acid receptor alpha (Homo sapiens), sequence (P10276 whole entry, looked up): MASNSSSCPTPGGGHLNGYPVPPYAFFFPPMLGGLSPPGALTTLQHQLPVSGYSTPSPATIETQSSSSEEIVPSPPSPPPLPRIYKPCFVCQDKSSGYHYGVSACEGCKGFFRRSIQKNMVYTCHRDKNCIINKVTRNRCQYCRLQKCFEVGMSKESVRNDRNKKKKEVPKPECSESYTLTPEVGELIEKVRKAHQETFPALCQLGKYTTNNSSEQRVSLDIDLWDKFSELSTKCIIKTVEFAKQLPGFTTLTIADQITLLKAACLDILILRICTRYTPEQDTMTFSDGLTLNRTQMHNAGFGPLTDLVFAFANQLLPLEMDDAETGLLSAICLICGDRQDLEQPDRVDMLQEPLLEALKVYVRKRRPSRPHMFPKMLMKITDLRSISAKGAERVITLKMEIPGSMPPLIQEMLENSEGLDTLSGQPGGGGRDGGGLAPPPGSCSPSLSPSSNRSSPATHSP
Method in brief: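 HepG2, transient cis-reporter transfection, 24 h exposure. mRNA readout: RT-PCR, FAM label, HpaI cut, capillary electrophoresis. DMSO baseline, gain/loss fitting.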

[9] = target: Transcription factor E2F1 (Homo sapiens) (UniProt Q01094); experiment: ATG_E2F_CIS: Attagene CIS-FACTORIAL HepG2 Assay for human E2F Transcription Factor 1 (AID 2282935); settings: HepG2 Attagene cis-reporter, E2F reporter RNA transcripts; actives raise or lower the signal
Transcription factor E2F1 (Homo sapiens), sequence (Q01094 whole entry, looked up): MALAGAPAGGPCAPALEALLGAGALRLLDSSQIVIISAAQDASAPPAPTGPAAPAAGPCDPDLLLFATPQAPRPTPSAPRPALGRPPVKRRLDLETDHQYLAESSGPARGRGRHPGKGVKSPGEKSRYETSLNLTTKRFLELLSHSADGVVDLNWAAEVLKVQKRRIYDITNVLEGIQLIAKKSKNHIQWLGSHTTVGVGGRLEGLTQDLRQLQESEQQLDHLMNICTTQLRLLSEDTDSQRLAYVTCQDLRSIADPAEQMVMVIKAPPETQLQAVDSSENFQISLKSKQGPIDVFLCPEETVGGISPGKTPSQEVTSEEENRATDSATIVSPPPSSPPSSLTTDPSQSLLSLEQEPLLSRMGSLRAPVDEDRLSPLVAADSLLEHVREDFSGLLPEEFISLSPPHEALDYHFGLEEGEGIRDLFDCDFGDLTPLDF
Method in brief: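 Total RNA from 24 h-treated, reporter-transfected HepG2 cells undergoes DNase I treatment, oligo(dT) reverse transcription, PCR and 6-FAM primer extension before capillary electrophoresis.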

[10] = ATG_CMV_CIS: Attagene CIS-FACTORIAL HepG2 Assay for human CMV (Internal Marker) (AID 2282928); settings: HepG2 CMV promoter reporter, transcription factor profiling; actives raise or lower the signal;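 further: endpoint acts as a background internal control marker rather than a target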
Method in brief: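 After transient transfection of HepG2 with reporter transcription units driven by cis-regulatory promoters, cells receive test chemical for 24 h. Labeled reporter amplicons, digested with HpaI, are sized and quantified by capillary electrophoresis against DMSO.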

Measured: AC50

COC(=O)c1ccc(C)cc1C1=NC(C)(C(C)C)C(=O)N1 (stereo unspecified) (tested in a mixture with another compound)
not listed: [10]
inactive: all other assays above

Cc1c(C2(c3cc(Br)c(O)c(Br)c3C)OS(=O)(=O)c3ccccc32)cc(Br)c(O)c1Br
active: [4] 32.5 µM
not listed: [3] | [6]
inactive: all other assays above

CCCC1O[C@@H]2C[C@H]3[C@@H]4CCC5=CC(=O)C=C[C@]5(C)[C@H]4[C@@H](O)C[C@]3(C)[C@]2(C(=O)CO)O1 (stereo partly specified)
active: [2] 56.5 µM | [3] 100 µM | [5] 165 µM
not listed: [10]
inactive: all other assays above

C[C@H](CCC(=O)NCC(=O)O)[C@H]1CC[C@H]2[C@@H]3[C@H](O)C[C@@H]4C[C@H](O)CC[C@]4(C)[C@H]3C[C@H](O)[C@]12C
not listed: [10]
inactive: all other assays above

CCCCCCCC(=O)OCCCCCC
not listed: [3] | [5]
inactive: all other assays above

CC(C)=CCCC(C)CCOC=O (stereo unspecified)
not listed: [10]
inactive: all other assays above

CCCCCCCCC=CCCCCCCCC1=NCCN1CCO
active: [3] 40.6 µM | [5] 100 µM | [9] 26.1 µM
not listed: [10]
inactive: all other assays above

CCCCCCOC(=O)C(C)C
not listed: [10]
inactive: all other assays above

CC1=NN(c2ccc(S(=O)(=O)O)cc2)C(=O)C1
not listed: [10]
inactive: all other assays above

COc1ccc(CCN2CCC(Nc3nc4ccccc4n3Cc3ccc(F)cc3)CC2)cc1
not listed: [6] | [10]
inactive: all other assays above

CCCCOC(=O)CCCCCCCC(=O)OCCCC
not listed: [10]
inactive: all other assays above

CSc1c(Cl)c(Cl)c(Cl)c(Cl)c1Cl
active: [1] 169 µM | [3] 32 µM
not listed: [10]
inactive: all other assays above

C=CC(=C)CCCC(C)(C)OC(C)=O
not listed: [10]
inactive: all other assays above

CCCCCCC(CO)CCCC (stereo unspecified)
active: [4] 25.6 µM
not listed: [3] | [7]
inactive: all other assays above

CC(C)(C)CC(C)(C)c1ccc(OCCOCC[N+](C)(C)Cc2ccccc2)cc1
active: [10] 14.8 µM | [5] 8.35 µM
not listed: [3] | [7]
inactive: all other assays above

C=C(C)C(=O)OCCOCCOCCOC(=O)C(=C)C
not listed: [10]
inactive: all other assays above

IC(I)I
active: [4] 12.8 µM
not listed: [10]
inactive: all other assays above

COc1ccccc1N=Nc1c(S(=O)(=O)O)cc2cc(S(=O)(=O)O)cc(NC(C)=O)c2c1O
active: [4] 16.4 µM
not listed: [10]
inactive: all other assays above

O=C(O)CCCCCCCCC(=O)O
not listed: [10]
inactive: all other assays above

O=C(O)COCC(=O)O
not listed: [5] | [10]
inactive: all other assays above

O=P(O)(O)O
not listed: [3]
inactive: all other assays above

Nc1ccc2c(O)cc(S(=O)(=O)O)cc2c1
active: [4] 25.9 µM
not listed: [6] | [10]
inactive: all other assays above

C=C1CC[C@H](O)C/C1=C/C=C1\CCC[C@]2(C)[C@@H]([C@H](C)/C=C/[C@H](C)C(C)C)CC[C@@H]12
active: [5] 30.3 µM | [8] 39.8 µM
not listed: [10]
inactive: all other assays above

C#CC(C)(O)CC(C)C (stereo unspecified)
not listed: [10]
inactive: all other assays above

CCNCCO
not listed: [3] | [5] | [10]
inactive: all other assays above

O=[N+]([O-])c1cccc(Cl)c1
not listed: [5] | [6] | [10]
inactive: all other assays above

CCC1(c2ccccc2)C(=O)NCNC1=O
not listed: [7] | [10]
inactive: all other assays above
